# Compound activity deposited in PubChem BioAssay by The Scripps Research Institute Molecular Screening Center.
# Rows were chosen to be rich in hits. Some 4.1% of all compounds tested hit in one or more screens of this group.
# DAX1 inh-1: NR0B1 (DAX1) inhibition; P51843; HEK293 Gal4-DAX1 luciferase reporter, luminescence; inhibition, % at 6.75 µM; hit rate 0.99% among 340,000; AID 504766;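 active = inhibition above the mean over all tested compounds plus 3 SD, cut at about 4.2% in these data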;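 also: inhibition shows as a rise in luminescence from relieved DAX1 repression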
# Target sequence (P51843 207-470 limits assumed): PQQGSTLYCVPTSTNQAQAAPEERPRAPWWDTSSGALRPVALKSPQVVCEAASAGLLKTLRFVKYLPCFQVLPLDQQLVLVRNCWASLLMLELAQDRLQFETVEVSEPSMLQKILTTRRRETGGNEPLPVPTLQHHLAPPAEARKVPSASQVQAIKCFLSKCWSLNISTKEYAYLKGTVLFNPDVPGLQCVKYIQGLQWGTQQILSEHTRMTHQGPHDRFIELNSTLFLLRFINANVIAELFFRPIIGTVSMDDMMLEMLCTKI
# ssDAF12 agonist: S. stercoralis DAF-12 activation, primary screen | HEK293 ssDAF-12/GRIP1 lit1-tk-luc reporter, luminescence; % of 3 µM dafachronic acid response | activation, % at 6.8 µM | hit rate 1% among 370,000 | AID 652126;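 active = activation above the mean over all tested compounds plus 3 SD, cut at about 0.9% in these data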
# hgDAF-12 ag: hgDAF-12 agonism, primary luciferase screen. activation, % at 6.8 µM. hit rate 1.8% among 370,000. HEK293 GAL4-hgDAF12 UAS-luciferase reporter, agonist luminescence; normalized to butyrate control. AID 687014;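 active = activation above a cutoff set at the mean of all screened compounds plus 3 SD, cut at about 10% in these data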
# hcDAF-12 act: activators of H. contortus DAF-12 nuclear receptor | HEK293 hcDAF-12 lit1-tk-luc reporter, luminescence; 0% DMSO, 100% Δ7-dafachronic acid | activation, % at 6.8 µM | hit rate 1.4% among 370,000;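 active = activation above the mean of all tested compounds plus 3 SD, cut at about 5.5% in these data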
# DAX1 inh-2: blocks DAX1 repression of SF-1 activated StAR promoter. HEK293T StAR-luciferase reporter, SF-1/DAX-1 repression relief. inhibition, % at 6.8 µM. hit rate 1.1% among 370,000;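 active = inhibition above the mean over all tested compounds plus 3 SD, cut at about 3.6% in these data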;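 also: higher inhibition means more luminescence from relief of DAX-1 repression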
# Numbers stand for hits; i = inactive; nt = not tested or not shown.
SMILES,DAX1 inh-1,ssDAF12 agonist,hgDAF-12 ag,hcDAF-12 act,DAX1 inh-2
CCC(C)N1CC23C=CC(O2)C(C(=O)OC)C3C1=O (centres undefined),6.7,i,i,i,i
COC(=O)c1cc(NC(=O)c2cccs2)ccc1N1CCOCC1,i,i,i,i,i
COc1ccc(S[C@]2(C(=O)N3CCN(c4ncccn4)CC3)CC(=O)N(C(=O)c3ccccc3)[C@@H]2c2ccc(OC)cc2)cc1,nt,i,i,i,i
CCCN1CCN(CCCNC(=O)c2cc3c(=O)[nH]c4ccc(C)cc4c3s2)CC1,6.4,i,i,i,i
O=C(CSc1nnc(SCc2cccc3ccccc23)s1)N/N=C/c1c[nH]c2ccccc12,i,1.4,i,i,i
N#CCC[C@@H]1CC[C@]2(CCCN(C(=O)C3CCCCC3)C2)O1,nt,i,i,i,i
CC(=O)Nc1cc2c(cc1Cl)-c1ccccc1C2,i,i,i,i,i
Cn1cc(Br)c(C(=O)N2CCc3ccccc32)n1,i,i,i,5.9,i
COc1ccc(CN2CCNC(=O)C2CC(=O)N(Cc2nccn2C)C(C)C)c(OC)c1 (centres undefined),4.4,i,i,i,i
COc1ccc(-c2nc(-c3ccc(O)cc3O)cs2)cc1OC,i,i,12,i,i
CC(=O)c1sc(Nc2cccc(C)c2)nc1C,i,i,i,i,i
Cc1ccsc1/C=N/n1c(-c2ccccc2)n[nH]c1=S,i,i,i,i,i
O=C1Nc2ccccc2N=C(c2ccc3c(c2)OCO3)C1N(C(=O)c1ccc2ccccc2c1)C1CC1 (centres undefined),nt,i,11.1,5.6,i
CCN(Cc1cn(Cc2ccccc2)nn1)S(=O)(=O)c1ccc(F)cc1Br,nt,i,i,i,i
O=C(O)COc1ccccc1C=NNC(=O)Cc1cc(=O)[nH][nH]1,nt,i,i,i,i
Cc1ccsc1/C=N/n1c(-c2ccccn2)n[nH]c1=S,i,i,i,5.7,i
Cc1cccc(C(=O)Nc2c(-c3ccc(C(F)(F)F)cc3)nc3ncccn23)c1,nt,i,i,i,i
C=CCN1[C@H](CC(C)C)COc2cc(F)ccc2S1(=O)=O,nt,i,i,i,i
COc1ccc(CNc2nc3ccccc3n2C(C)C)c(O)c1,i,i,i,i,i
FC(F)Oc1ccc(C2N=C(c3ccccc3)NO2)cc1 (centres undefined),i,i,13.2,i,i
COc1ccc2c(c1)[C@@]1(OCCC=C[C@H]1C)C(=O)N2Cc1ccc(Br)cc1,nt,i,i,i,i
CCOC(=O)Cc1csc(NC(=O)c2cnc3sc(C)cn3c2=O)n1,i,i,i,6.3,i
CCOC(=O)N1CCN(S(=O)(=O)c2ccc(C(=O)N(CCCN(C)C)c3nc4ccc(OC)cc4s3)cc2)CC1,i,i,i,i,3.6
O=[N+]([O-])c1ccccc1/C=C/C1Nc2cccc3cccc(c23)N1,nt,i,i,i,i
CCn1c(=O)c(C(=O)NNC(=O)c2ccccc2)c(O)c2ccccc21,i,i,i,i,i
SMILES,DAX1 inh-1,ssDAF12 agonist,hgDAF-12 ag,hcDAF-12 act,DAX1 inh-2
O=S1(=O)CCC(NCC2CCCO2)C1 (centres undefined),7.4,i,i,i,i
O=C(O)c1cccc2c1C(=O)N(Cc1ccccc1)C2,i,1.2,i,i,i
O=C(/C=C/Nc1ccc(S(=O)(=O)Nc2ncccn2)cc1)c1cccs1,5.7,i,i,i,i
O=C(O)Cc1sc(Nc2cccc3ccccc23)nc1-c1ccccc1,i,i,i,i,4.3
Cc1ccccc1CN1CCCCC(NC(=O)c2ccc(-c3ccccc3)cc2)C1=O (centres undefined),nt,i,i,i,i
CSc1nsc2nc(=O)c(/C=C3\C(C)=Nc4ccccc43)c(N)n12,i,0.9,i,i,i
COc1ccc(-c2cc(C(=O)NC(C)C)no2)cc1,i,i,10,i,i
CC(C)(C)NS(=O)(=O)c1ccc(NC(=O)Cc2ccccc2[N+](=O)[O-])cc1,i,i,i,i,i
Cc1cc(N2CCNC[C@@H]2C)ccc1N1CCS(=O)(=O)CC1,nt,i,i,i,i
Cc1ccccc1C(=O)NCCOc1ccccc1Cl,5.0,1.1,11.5,i,i
COc1ccc(/C=C2\SC(=S)N(CCC(=O)Nc3ccccc3C(=O)O)C2=O)cc1,i,i,i,i,i
Fc1ccc(NC2CCC23CCC(c2ccccc2)CC3)cc1C(F)(F)F (centres undefined),nt,i,i,i,nt
CCOC(=O)C(C)n1nc(/C=C/c2ccc(OC)cc2)ccc1=O (centres undefined),i,i,i,i,i
NC(=NCc1ccccc1)NC(=O)OCc1ccccc1,nt,i,i,i,i
CCOC(=O)CSc1nc2cc(OCC)ccc2cc1C#N,i,i,11.2,i,i
CC(C)Nc1cc(C(C)(C)C)nc2c(-c3ccccc3)cnn12,6.0,i,i,i,i
COc1ccc(Cn2cc(CN3CC(N4CCN(CCO)CC4)CS3(=O)=O)nn2)cc1 (centres undefined),nt,i,i,i,i
Cc1ccc(N2C(=O)c3ccccc3C2Nc2ccccc2F)nc1 (centres undefined),i,i,12.6,i,i
CCCCCCCCN1C(=O)[C@@H](CC(=O)N2CCN(C(=O)C3CC3)CC2)C[C@@]2(C(=O)OC)C1=C[C@H](COCc1ccccc1)O[C@@H]2C,nt,i,i,i,i
O=C(Nc1ccc([N+](=O)[O-])cc1)C(Cc1ccccc1)N1C(=O)c2cccc3cccc(c23)C1=O (centres undefined),i,1.4,i,i,i
COc1ccc(NC(=S)c2ccc(N(C)C)cc2)cc1,i,i,i,i,3.8
O=C(Nc1nc(-c2cccs2)cs1)c1ccc(Cl)cc1,i,i,i,i,i
O=S1(=O)CC2c3ccc(F)cc3CN2CN1Cc1ccccc1 (centres undefined),nt,i,i,i,i
CN(C)c1ccc(C(=O)/C=C/c2ccco2)cc1,i,0.9,12.7,i,i
C/C(=N\NC(=O)c1nn(C)cc1Br)c1cccc(NC(=O)C2CCCC2)c1,i,i,11,i,i
SMILES,DAX1 inh-1,ssDAF12 agonist,hgDAF-12 ag,hcDAF-12 act,DAX1 inh-2
Cc1ccc(C(=O)Nc2ncc(Cc3ccc(F)cc3)s2)o1,i,i,i,i,4.2
COc1cc(C2C3=C(CC(C)(C)CC3=O)Nc3c2c(=O)[nH]c(=O)n3Cc2ccccc2)ccc1O (centres undefined),4.3,i,i,i,i
Cc1ccc(-c2nnc(SCC(=O)NN=Cc3c[nH]c4ccccc34)n2-c2ccccc2)cc1,nt,i,i,i,i
O=C(N/N=C/c1cccc(OC(=O)N2CCOCC2)c1)c1cccs1,i,i,10.9,i,i
Cn1nccc1C(=O)Nc1sc2c(c1C#N)CCCC2,i,i,i,i,4.3
CC1CCC(NC(=O)CNC(=O)c2cccs2)CC1 (centres undefined),i,i,i,i,4.4
CC(C)OP(=O)(O)C(C)NC(=O)OCc1ccccc1 (centres undefined),nt,i,i,i,i
COC(=O)C[C@@H]1CC[C@H]2[C@H](COc3ccc(NC(=O)c4ccc(OC)cc4)cc3C(=O)N2C)O1,nt,i,i,i,i
Cc1cccc(NC(=S)NCc2ccc3c(c2)OCO3)c1,i,i,i,i,i
